# Screens as filed in PubChem BioAssay.
# Compounds with a hit are over-represented: about 4.8% of the library has one in this group of screens.
# SMARCA2 activ = activators of SMARCA2 function. MG213 cells, MMTV-luciferase reporter, dexamethasone, overnight. activation, % at 9.1 µM. hit rate 1% among 370,000. AID 652017; in the data active means activation above about 7.8%;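 further: 0% = vehicle wells and 100% = reference activator wells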
# DAX1 inh-1 = blocks DAX1 repression of SF-1 activated StAR promoter; inhibition, % at 6.8 µM; HEK293T StAR-luciferase reporter, SF-1/DAX-1 repression relief; hit rate 1.1% among 370,000;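 active means inhibition above the mean over all tested compounds plus 3 SD, cut at about 3.6% in these data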;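 further: 0% = DAX-1 cells with DMSO and 100% = cells lacking DAX-1 with DMSO; higher inhibition means more luminescence from relief of DAX-1 repression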
# hcDAF12 agonist = activates DAF-12 receptor from parasite H. contortus. hit rate 1.4% among 370,000. activation, % at 6.8 µM. HEK293 hcDAF-12 lit1-tk-luc reporter, luminescence; 0% DMSO, 100% Δ7-dafachronic acid. AID 652067;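 active means activation above the mean of all tested compounds plus 3 SD, cut at about 5.5% in these data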;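 further: 100% = response to 3 µM Δ7-dafachronic acid high control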
# hgDAF12 agonist = hgDAF-12 agonism, primary luciferase screen; hit rate 1.8% among 370,000; AID 687014; HEK293 GAL4-hgDAF12 UAS-luciferase reporter, agonist luminescence; normalized to butyrate control; activation, % at 6.8 µM;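 active means activation above a cutoff set at the mean of all screened compounds plus 3 SD, cut at about 10% in these data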;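 further: 0% = DMSO wells and 100% = sodium butyrate wells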
# ssDAF12 agonist = activators of S. stercoralis DAF-12 nuclear receptor; HEK293 ssDAF-12/GRIP1 lit1-tk-luc reporter, luminescence; % of 3 µM dafachronic acid response; activation, % at 6.8 µM; hit rate 1% among 370,000; AID 652126;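 active means activation above the mean over all tested compounds plus 3 SD, cut at about 0.9% in these data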;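 further: 0% = DMSO-only wells and 100% = 3 µM delta7-dafachronic acid wells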
# DAX1 inh-2 = NR0B1 (DAX1) inhibition. hit rate 0.99% among 340,000. AID 504766. HEK293 Gal4-DAX1 luciferase reporter, luminescence. inhibition, % at 6.75 µM;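 active means inhibition above the mean over all tested compounds plus 3 SD, cut at about 4.2% in these data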;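 further: 0% = DAX1-transfected cells with DMSO and 100% = empty-vector control cells with DMSO; inhibition shows as a rise in luminescence from relieved DAX1 repression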
# Target sequence (P51843 207-470 limits assumed): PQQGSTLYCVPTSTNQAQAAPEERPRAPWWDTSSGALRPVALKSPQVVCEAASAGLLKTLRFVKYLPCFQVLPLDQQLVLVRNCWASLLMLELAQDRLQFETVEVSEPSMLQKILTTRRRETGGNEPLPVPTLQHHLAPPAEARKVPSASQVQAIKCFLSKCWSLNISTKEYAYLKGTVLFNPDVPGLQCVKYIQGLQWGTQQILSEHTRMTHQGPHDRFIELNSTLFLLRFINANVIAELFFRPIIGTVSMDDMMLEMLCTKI
# Active calls of the source: *; nt = no result given.
SMILES,SMARCA2 activ,DAX1 inh-1,hcDAF12 agonist,hgDAF12 agonist,ssDAF12 agonist,DAX1 inh-2
CCCCCCCCN1C(=O)N2Cc3cc(F)ccc3C2CS1(=O)=O (stereo unspecified),-5,0,-1,2,-2,nt
O=C(c1cc2ccccc2[nH]1)N1O[C@@H]2C=C[C@H]1C2,4,2,6.2*,7,0,2
Clc1c(-c2ccccc2)nc2ccccn12,1,2,4,8,1.6*,2
Cc1cccc(Cl)c1NC(=O)N(C)c1ccccc1,-5,-1,1,-1,0,nt
CC(C(=O)Nc1ccccn1)c1ccccc1 (stereo unspecified),-2,0,1,0,0.9*,0
CC(=O)Nc1nnc(-c2ccc3c(c2)CCCC3)o1,7,3.8*,2,11*,0,1
COC(=O)C1CN(C2CCCC2)CCS(=O)(=O)N1Cc1ccc(OC)cc1 (stereo unspecified),1,0,5,-5,-1,nt
Cc1ccc(/C=N/Nc2nc(Cl)c(Cl)cc2Cl)s1,0,1,5,5,0.9*,4.3*
COc1ccc(C[N+]2=C(N)NC3=C4CCCCC4n4c(=O)n(-c5ccccc5)c(=O)n4C3C2)c(OC)c1 (stereo unspecified),-6,-1,-1,0,-2,nt
COc1ccc(C#CCN(C)/C(N)=N/C(=O)OCc2ccccc2)cc1,-4,0,3,3,-2,nt
O=C(Cn1nnc(N2CCOCC2)n1)NN=Cc1ccccc1Cl,-5,-1,0,2,-1,nt
Cn1c(=O)[nH]c(=O)c2c1nc(Br)n2C/C=N/Nc1ccccc1,3,3.7*,0,-2,0,1
O=C(Nc1ccc(Cl)c(Cl)c1)Nc1ccccc1O,7,1,5,10,0,2
Cc1ccc(S(=O)(=O)N(C)Cc2ccc(C(=O)N/N=C/c3ccc(OC(F)F)cc3)cc2)cc1,-1,0,-1,-1,-1,6.2*
Cc1cccc(Nc2nc(N)nc(CSc3nccn3C)n2)c1,7,1,1,6,-1,1
c1ccc(CSc2ccc(-c3cccs3)nn2)nc1,3,3.8*,0,12*,-1,1
O=C(c1cc(-c2cccc(O)c2)on1)N1CCCC1,4,2,6,13*,0,3
O=C(OCc1cn(Cc2ccccc2C(F)(F)F)nn1)N1CCOCC1,1,0,-1,3,-1,nt
COCCn1c(SCC(=O)N2CC(C)OC(C)C2)nc2c([nH]c3ccccc32)c1=O (stereo unspecified),-2,1,5.9*,4,0,0
CSc1ccc(C2Nc3cccc4cccc(c34)N2)cc1,-2,0,5.7*,0,0,0
COc1ccc(CCNC(=O)Cn2nc(C(=O)O)c3ccccc3c2=O)cc1OC,-1,1,0,0,-1,0
COCC(=O)Nc1c(C(=O)Nc2ccc3c(c2)OCO3)oc2ccccc12,6,1,1,6,-1,3
CCCCC1(C)Nc2ccccc2-c2nc3ccccc3n21 (stereo unspecified),6,2,3,11*,0,3
Cc1ccc(S(=O)(=O)Nc2nc(C)cc(NCCN)n2)cc1,-4,0,-1,3,-1,4.7*
O=C1CC(N2CCN(c3nc4ccccc4s3)CC2)C(=O)N1c1ccc(F)cc1 (stereo unspecified),0,-1,0,0,-1,-1
SMILES,SMARCA2 activ,DAX1 inh-1,hcDAF12 agonist,hgDAF12 agonist,ssDAF12 agonist,DAX1 inh-2
CCCC1CCC2(CC1)CCC2OC(=S)NCc1cccc(F)c1 (stereo unspecified),nt,nt,-2,1,-2,nt
O=C(Nc1ccc(F)c(C(F)(F)F)c1)Nc1nnc(-c2ccncc2)s1,nt,nt,-2,4,-1,nt
C/C(=N\NC(=O)c1ccco1)c1cc2ccccc2o1,3,1,3,8,0,2
COc1cccc(/C=N/NC(=O)C[n+]2ccccc2)c1OC,3,-1,0,-3,2.3*,-1
COc1ccc(OC)c(C(=O)Nc2ccc3[nH]ccc3c2)c1,1,2,4,12*,0,1
O=C(CNC(=O)c1ccccc1)OCc1nnc(-c2ccccc2)o1,-1,2,1,1,-1,0
COc1ccc(NC(=O)C(=O)NCCCO)cc1Cl,2,1,1,4,-1,4.5*
COC(=O)C1CN(Cc2cn(CCOC(C)=O)nn2)CCS(=O)(=O)N1Cc1ccc(F)cc1 (stereo unspecified),-2,0,1,0,-1,nt
CC(C)c1ccc(S(=O)(=O)N2CCN(C(=O)C3CCCCC3)CC2)cc1,0,-2,5.8*,-4,-2,0
Cc1cc2c(nc1C)CCCN2S(=O)(=O)c1c(C)noc1C,-2,0,1,2,-1,nt
Fc1ccc(NC(=S)Nc2cccnc2)cc1,0,0,0,1,-1,1
CCOc1cc(C(=O)Nc2nnc(C)s2)cc(OCC)c1OCC,-2,0,0,2,-1,1
Cn1cnc(S(=O)(=O)Nc2ccc(OC(F)(F)F)cc2)c1,-3,0,1,2,-1,5.5*
CC(C)(C)c1ccc(OCc2nc(-c3ccccn3)no2)c(Br)c1,3,3,3,11*,0,2
COc1ccc(Cn2c(SCc3ccc(C)cc3)nc3cc(OC)c(OC)cc3c2=N)cc1Cl,9.2*,-1,-2,3,-1,-1
CCCOc1ccc(-c2csc(N)n2)cc1[N+](=O)[O-],6,0,1,6,-1,2
Cn1c(C(=O)NC2CCCCC2)cc2sccc21,2,2,6.0*,8,0,1
O=C1CSC(=S)N1N=Cc1c(O)ccc2ccccc12,-2,2,4,4,1.0*,3
CCOC(=O)CN1CCCc2nc(C)c(C)cc21,-1,0,1,1,-1,nt
CC1(C)C2CCC1(C)C(OC(=O)CNc1ccccc1)C2 (stereo unspecified),-3,0,0,1,-1,0
O=C(NC1CCCCC1)c1cc(-c2ccccc2Cl)on1,2,1,0,8,-1,0
